This is part of a sample that, as a whole, favours compounds with a hit. Of some 83,000 tested, about 20% had one in any assay.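 Single-dose data. Exposure time 48 hours. Values below 10 considered active.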 Calls of active or inactive are those of the source.
Legend:
Test in all cases: NCI-60 one-dose screen, 48 h (100 = growth as untreated, 0 = no growth, -100 = all killed)
Details in all cases: 10 µM unless noted
DU-145 prostate = tested on: DU-145 prostate
K-562 leukemia = tested on: K-562 leukemia
MALME-3M melanoma = tested on: MALME-3M melanoma
MDA-MB-231 breast = tested on: MDA-MB-231 breast
RXF 393 renal = tested on: RXF 393 renal
SF-268 CNS = tested on: SF-268 CNS
SF-295 CNS = tested on: SF-295 CNS
SF-539 CNS = tested on: SF-539 CNS
UACC-257 melanoma = tested on: UACC-257 melanoma
M14 melanoma = tested on: M14 melanoma
HCT-15 colon = tested on: HCT-15 colon
SNB-75 CNS = tested on: SNB-75 CNS
SNB-19 CNS = tested on: SNB-19 CNS
U251 CNS = tested on: U251 CNS
PC-3 prostate = tested on: PC-3 prostate
SK-MEL-5 melanoma = tested on: SK-MEL-5 melanoma
UACC-62 melanoma = tested on: UACC-62 melanoma
LOX IMVI melanoma = tested on: LOX IMVI melanoma
SK-MEL-28 melanoma = tested on: SK-MEL-28 melanoma
HT29 colon = tested on: HT29 colon

Measured: growth

COc1ccc(-c2cc(=O)oc3c4c(ccc23)OCN(Cc2ccc(F)cc2)C4)cc1
active: SK-MEL-5 melanoma 3.99%
inactive: DU-145 prostate 73.4% | K-562 leukemia 24.3% | MALME-3M melanoma 77.1% | MDA-MB-231 breast 58.9% | RXF 393 renal 57% | SF-268 CNS 82% | SF-295 CNS 27.3% | SF-539 CNS 74.7% | UACC-257 melanoma 39.6% | M14 melanoma 54.6% | HCT-15 colon 64.3% | SNB-75 CNS 69.7% | SNB-19 CNS 72.2% | U251 CNS 59% | PC-3 prostate 54.9% | UACC-62 melanoma 61.6% | LOX IMVI melanoma 73% | SK-MEL-28 melanoma 83.4%

O=C1c2[nH]cc(CN[C@@H]3CCCN3)c2C(=O)c2c1c(O)c1ccccc1c2O
active: DU-145 prostate -98.6% | K-562 leukemia -81.5% | MALME-3M melanoma -51.9% | MDA-MB-231 breast -96.7% | RXF 393 renal -98.2% | SF-268 CNS -88.2% | SF-539 CNS -94.1% | UACC-257 melanoma -64.9% | M14 melanoma -72.8% | HCT-15 colon -38.9% | SNB-75 CNS -71.6% | SNB-19 CNS -84.9% | U251 CNS -98.9% | PC-3 prostate -95.1% | SK-MEL-5 melanoma -89.8% | UACC-62 melanoma -100% | LOX IMVI melanoma -93% | SK-MEL-28 melanoma -100%
inactive: SF-295 CNS 70.5%

CC1(C)N=C(N)N=C(N)N1c1cccc(/C=C/C=C/c2cccc([N+](=O)[O-])c2)c1
active: PC-3 prostate 2.12%
inactive: DU-145 prostate 73% | K-562 leukemia 20.6% | MALME-3M melanoma 66.3% | MDA-MB-231 breast 81.3% | RXF 393 renal 90.4% | SF-268 CNS 42.5% | SF-295 CNS 83.8% | SF-539 CNS 15.9% | UACC-257 melanoma 41.4% | M14 melanoma 74.5% | HCT-15 colon 88.7% | SNB-75 CNS 58.3% | SNB-19 CNS 51.6% | SK-MEL-5 melanoma 68.3% | UACC-62 melanoma 47.3% | LOX IMVI melanoma 33.7% | SK-MEL-28 melanoma 65.6%

O=[N+]([O-])c1cc2c(cc1Br)C1C(C3C2C(Cl)(Cl)C(Cl)=C(Cl)C3(Cl)Cl)C(Cl)(Cl)C(Cl)=C(Cl)C1(Cl)Cl (stereo unspecified)
inactive: DU-145 prostate 108% | K-562 leukemia 105% | MALME-3M melanoma 80.8% | MDA-MB-231 breast 108% | RXF 393 renal 96.9% | SF-268 CNS 102% | SF-295 CNS 95.8% | SF-539 CNS 94.9% | UACC-257 melanoma 92.9% | M14 melanoma 90.6% | HCT-15 colon 103% | SNB-75 CNS 85.8% | SNB-19 CNS 106% | PC-3 prostate 85.1% | SK-MEL-5 melanoma 102% | UACC-62 melanoma 87.1% | LOX IMVI melanoma 91.9% | SK-MEL-28 melanoma 102%

O=[N+]([O-])c1cc2c(cc1Br)-c1ccccc1C2
inactive: DU-145 prostate 113% | K-562 leukemia 95.6% | MALME-3M melanoma 110% | MDA-MB-231 breast 90.8% | RXF 393 renal 99.5% | SF-268 CNS 98.1% | SF-295 CNS 93.4% | SF-539 CNS 101% | UACC-257 melanoma 98.8% | M14 melanoma 78.7% | HCT-15 colon 45.3% | HT29 colon 95.9% | SNB-75 CNS 86.5% | U251 CNS 98.5% | PC-3 prostate 91.8% | UACC-62 melanoma 82% | LOX IMVI melanoma 88.8% | SK-MEL-28 melanoma 98.4%

O=C1/C(=C/c2ccc(F)cc2)CN(Cc2cn(CCNc3ccnc4cc(Cl)ccc34)nn2)C/C1=C\c1ccc(F)cc1
inactive: SNB-75 CNS 50%
active: DU-145 prostate 5.98% | K-562 leukemia 5.23% | MALME-3M melanoma -80.6% | MDA-MB-231 breast -39.7% | RXF 393 renal -97.2% | SF-268 CNS -80.2% | SF-295 CNS -55.5% | SF-539 CNS -78.5% | UACC-257 melanoma -72.5% | M14 melanoma -49.7% | HCT-15 colon -60.5% | HT29 colon -79.2% | U251 CNS -91.4% | SK-MEL-5 melanoma -100% | LOX IMVI melanoma -93.8% | SK-MEL-28 melanoma -79.7%

COc1cc(/C=N/NC(=O)c2cnn3c2NC(c2ccccc2)C3)cc(OC)c1OC (stereo unspecified)
inactive: DU-145 prostate 90.8% | K-562 leukemia 31.6% | MALME-3M melanoma 65.2% | MDA-MB-231 breast 67.1% | RXF 393 renal 87.7% | SF-268 CNS 81.4% | SF-295 CNS 53.1% | SF-539 CNS 68.1% | UACC-257 melanoma 86.5% | M14 melanoma 50.3% | HT29 colon 20.5% | SNB-75 CNS 52.4% | SNB-19 CNS 66.2% | U251 CNS 66.9% | PC-3 prostate 56.2% | SK-MEL-5 melanoma 50.4% | UACC-62 melanoma 57.4% | LOX IMVI melanoma 61.3% | SK-MEL-28 melanoma 70.4%

CCOC(=O)n1cc(C2=C(c3cn(C)c4ccccc34)COC2=O)c2ccccc21
inactive: MALME-3M melanoma 37.2% | MDA-MB-231 breast 25.5% | RXF 393 renal 19.6% | SF-268 CNS 26% | UACC-257 melanoma 55.1% | M14 melanoma 20.1% | SNB-75 CNS 26.4% | U251 CNS 14.9% | PC-3 prostate 28.3% | UACC-62 melanoma 26.1% | LOX IMVI melanoma 18.7% | SK-MEL-28 melanoma 47.7%
active: DU-145 prostate -14.3% | K-562 leukemia 5.86% | SF-295 CNS 1.58% | SF-539 CNS -16.3% | HT29 colon 9.6% | SK-MEL-5 melanoma -7.08%

— PubChem BioAssay (NCI)
